According to PubChem BioAssay AID720526 (National Center for Advancing Translational Sciences (NCATS), 2013):
Results filed as inconclusive are left out. Active and inactive are the calls of the source. Calls come from the whole dose curve; as a rule, active = well fitted activation curve with a large enough effect; inconclusive = small, poorly fitted or top-dose-only effect; inactive = no such curve, though single readings can be large or run the other way.

Assay: qHTS Assay for NPC1 Promoter Activators: Hit Validation Using Renila Luciferase Read-Out for NPC1
Conditions: Huh7 NPC1 promoter-luciferase reporter, luminescence, 24 h; series mostly up to 76.9 µM
From the text: Niemann Pick Type C (NPC) is a rare neurodegenerative lipidosis that is characterized by lipid storage in the endosomal/lysosomal system. Treatment modalities for this devastating disease are currently non-existent due to the severe obstacles associated with accessing the central nervous system with proteins or genes. The majority of mutations causing NPC disease are missense mutations that are distributed throughout the length of the NPC1 protein, with the most prevalent being the I1061T allele. Although NPC1 mutant proteins may be functional, they are typically trapped in the ER due to misfolding. […] We have developed and optimized a cell based renilla luciferase reporter assay in 1536 well format for the identification of up-regulators of the mutant Rab9 promoter. This assay presents data on the validation of hits from the primary screen, which used a firefly luciferase read-out. NIH Chemical Genomics Center [NCGC] NIH Molecular Libraries Probe Production centers Network [MLPCN] MLPCN Grant: MH089375 Assay Submitter (PI): Yiannis A. Ioannou
Huh7 cells stably expressing NPC promoter-luciferase will be seeded at 1,500 cells/well in 5 uL in 1,536-well white opaque plates with 23 nL/well of compound in DMSO solution. The assay plates will be incubated at 37 deg C for 24 hours, after which 3 uL/well BriteLite plus luciferase detection reagent mixture (Perkin Elmer) will be added. Luminescence signal will be measured in a ViewLux plate reader (Perkin Elmer) after a 10 minute incubation at the room temperature.
For `CN1CCc2cc3c(c4c2C1Cc1ccccc1-4)OCO3` (stereo unspecified), the outcome was “inactive”.
With `Cc1cccn2c(NCC3CCCO3)c(C(C)C)nc12` (stereo unspecified) the outcome was “inactive”.
In the case of `CCC(=NCc1cccnc1)c1c(O)n(-c2ccccc2)c(=O)[nH]c1=O`, the outcome is reported as “inactive”.
With `COc1cccc(CCNCc2ccc(SC)cc2)c1` the outcome was “inactive”.
With `COc1ccc(C(CC(=O)N2CCC3(CC2)OCCO3)NS(=O)(=O)c2ccc(F)cc2)cc1` (stereo unspecified) the outcome was “inactive”.
With `O=C1c2ccccc2C(=O)N1Cc1nc2ccccc2c(=O)n1-c1cccnc1` the outcome was “inactive”.
